Among the test systems are OVCAR-8 ovarian; OVCAR-5 ovarian; OVCAR-4 ovarian; SK-OV-3 ovarian; IGROV1 ovarian; OVCAR-3 ovarian; HS 578T breast; NCI/ADR-RES ovarian; T-47D breast; RPMI-8226 leukemia.
Holding throughout (experiment): NCI-60 one-dose screen, 48 h (100 = growth as untreated, 0 = no growth, -100 = all killed)
What all share (conditions): 10 µM unless noted

Compounds without any hit were thinned out: in the full panel of roughly 83,000, 20% have a hit.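 48-hour exposure, single concentration, 96-well plates; percent growth endpoint where 0 means no net growth. Active: below 10.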 Values without a mark were called inactive. Activity calls are given as the source filed them.

Turning to `O=C(Nc1nc2c(s1)CCc1c-2c(Br)n(Cc2ccccc2)c1Br)c1ccccc1`, the growth with OVCAR-8 ovarian is 45.4%; in the assay on OVCAR-5 ovarian it was 79.9%; in the assay on OVCAR-4 ovarian, -3.77% (active); in the assay with SK-OV-3 ovarian, 57.2%; with IGROV1 ovarian it was 18.8%; in the assay on OVCAR-3 ovarian, 62.3%. Further, the growth in the assay with HS 578T breast was 47.9%; with NCI/ADR-RES ovarian, 61.8%; with T-47D breast it was 46.4%.

As for `O=CCCCC(O)C=O` (stereo not given), the growth in the assay on OVCAR-8 ovarian is 106%; with OVCAR-5 ovarian, 106%; with OVCAR-4 ovarian it was 103%; in the assay with SK-OV-3 ovarian it was 104%; with IGROV1 ovarian, 108%; in the assay on HS 578T breast, 98.1%. In addition, the growth in the assay on NCI/ADR-RES ovarian is 99.2%; with T-47D breast, 95.9%.

As for `COc1cc(/C=C2\CCC/C(=C\c3cc(CN4CCOCC4)c(O)c(OC)c3)C2=O)cc(CN2CCOCC2)c1O`, the growth was 19.9% in the assay on RPMI-8226 leukemia; 34% in the assay on OVCAR-5 ovarian; 36.1% in the assay with OVCAR-4 ovarian; 50.7% in the assay on IGROV1 ovarian; 19.4% in the assay with OVCAR-3 ovarian; 55.1% in the assay on HS 578T breast. The results for the growth in the assay with NCI/ADR-RES ovarian and in the assay with T-47D breast were 23.3% and 63.3%, respectively.

Consider `CCOc1ccccc1CN1CCc2nc3cc(C(C)(C)C)[nH]n3c(=O)c2C1`, for which the growth was 103% in the assay with OVCAR-8 ovarian; 97.9% in the assay with OVCAR-5 ovarian; 101% in the assay with OVCAR-4 ovarian; 110% with SK-OV-3 ovarian; 99.5% in the assay with IGROV1 ovarian; 106% in the assay on OVCAR-3 ovarian. In addition, the values for the growth in the assay on HS 578T breast, in the assay on NCI/ADR-RES ovarian and in the assay with T-47D breast were 100%, 91.8% and 98.6%, respectively.

As to `CC[C@]1(O)C[C@@H]2CN(CCc3c([nH]c4ccccc34)[C@@](C(=O)OC)(c3cc4c(cc3OC)N(C)[C@H]3[C@@](O)(C(=O)OC)[C@H](OC(C)=O)[C@]5(CC)C=CCN6CC[C@]43[C@@H]65)C2)C1`, the growth in the assay with RPMI-8226 leukemia is 11.3%; with OVCAR-5 ovarian, 17.4%; in the assay on SK-OV-3 ovarian, 43.5%; in the assay on OVCAR-3 ovarian, -4.09% (active); in the assay with HS 578T breast, 15.8%; with NCI/ADR-RES ovarian, -19.8% (active). In addition, the growth in the assay with T-47D breast was 68.6%.

As for `c1ccc2cc3c(Nc4ccc(N5CCOCC5)cc4)ccnc3cc2c1`, the growth in the assay with RPMI-8226 leukemia is 60.1%; in the assay with OVCAR-5 ovarian, 97%; with SK-OV-3 ovarian, 107%; in the assay on IGROV1 ovarian it was 89.5%; in the assay with OVCAR-3 ovarian, 96%; in the assay with HS 578T breast, 103%. Moreover, the growth in the assay on NCI/ADR-RES ovarian was 91.1%; in the assay with T-47D breast it was 95.5%.

As for `CSc1nc2c(c(=O)n1C)N=C1c3ccccc3C(=O)C1C(c1ccccc1)N2` (stereo not given), the growth is 77.7% in the assay on OVCAR-8 ovarian; 87.9% in the assay with OVCAR-5 ovarian; 72.6% in the assay with OVCAR-4 ovarian; 72.4% with SK-OV-3 ovarian; 30.4% in the assay with IGROV1 ovarian; 39.4% with OVCAR-3 ovarian. Further, the figures for the growth with HS 578T breast, with NCI/ADR-RES ovarian and in the assay on T-47D breast were 71.8%, 55.8% and 61.9%, respectively.

Regarding `COc1ccc(-c2nnc(COc3ccc(C(=O)/C=C/c4ccco4)cc3)o2)cc1`, the growth was 73.9% in the assay on OVCAR-8 ovarian; 97.7% with OVCAR-5 ovarian; 67.9% in the assay on OVCAR-4 ovarian; 92.8% in the assay with SK-OV-3 ovarian; 87.6% with IGROV1 ovarian; 64.1% in the assay with OVCAR-3 ovarian. For the same compound, the figures for the growth in the assay on NCI/ADR-RES ovarian and with T-47D breast were 89.2% and 80.6%, respectively.

For the compound `COc1ccc2[nH]c(O)c(N=NC(=O)c3oc4ccccc4c3C)c2c1`, the growth with OVCAR-8 ovarian is 37.8%; with OVCAR-5 ovarian it was 41.7%; with OVCAR-4 ovarian it was -52.8% (active); with IGROV1 ovarian, 6.33% (active); in the assay with OVCAR-3 ovarian, -65.5% (active); with HS 578T breast, 25.5%. Besides, the growth is 30.5% in the assay with NCI/ADR-RES ovarian and -39.2% (active) in the assay with T-47D breast.

As to `O=C1N=c2ccccc2=C1c1sc(=Nc2ccccc2)n(Nc2ccccc2)c1O`, the growth in the assay on OVCAR-8 ovarian is 105%; in the assay with OVCAR-5 ovarian, 101%; with OVCAR-4 ovarian, 43.5%; with IGROV1 ovarian, 96.2%; in the assay with OVCAR-3 ovarian it was 110%; in the assay on NCI/ADR-RES ovarian, 108%. Moreover, in the assay on T-47D breast, the growth is 97.6%.

Take `O=C(CN1C=NC2C(N3CCOCC3)=NC=NC21)c1ccc(Br)cc1` (stereo not given): the growth with OVCAR-8 ovarian is 100%; with OVCAR-5 ovarian, 99%; with OVCAR-4 ovarian, 97%; with IGROV1 ovarian it was 95.6%; in the assay on OVCAR-3 ovarian it was 108%; with HS 578T breast it was 102%. Also, the growth is 103% in the assay on NCI/ADR-RES ovarian and 101% in the assay with T-47D breast.

`Cc1ccc(NC2=CC(=O)C(=O)c3ccccc32)c(C)c1`: the growth is 27.9% in the assay with OVCAR-8 ovarian; 80.3% in the assay with OVCAR-5 ovarian; 48.1% with OVCAR-4 ovarian; 35.6% in the assay on IGROV1 ovarian; -15.6% (active) in the assay on OVCAR-3 ovarian; 79.5% with HS 578T breast. Further, the growth is 15.6% in the assay on NCI/ADR-RES ovarian and 22.9% with T-47D breast.

On to `CN1C(=O)N(C)C2(c3ccccc3)n3c(s/c(=C\c4ccccc4)c3=O)=NNC12c1ccccc1` (stereo not given), for which the growth in the assay with OVCAR-8 ovarian was 96.8%; in the assay with OVCAR-5 ovarian, 99.9%; in the assay with OVCAR-4 ovarian, 100%; in the assay on IGROV1 ovarian, 97.9%; with OVCAR-3 ovarian, 103%; in the assay on HS 578T breast it was 102%. For the same compound, the growth in the assay on NCI/ADR-RES ovarian is 88.3%; with T-47D breast, 81.9%.

In the case of `N#CC(C#N)=Cc1c(-c2ccccc2)[nH]c2ccccc12`, the growth was 75.3% in the assay with OVCAR-5 ovarian; 25.3% with SK-OV-3 ovarian; -27.5% (active) in the assay with OVCAR-3 ovarian; 16.2% in the assay with NCI/ADR-RES ovarian; 38.6% in the assay with T-47D breast.

The values above are taken from PubChem BioAssay (NCI).
